# Screens deposited in PubChem by National Center for Advancing Translational Sciences (NCATS).
# Cycloheximide cs – Cycloheximide Counterscreen for Small Molecule Inhibitors of Shiga Toxin. cell reporter, cycloheximide protein synthesis inhibition counterscreen. max response, %. 300,000 compounds, 12% hits; in the data active = max response mostly above about 13%, no sharp cut-off; inactive = mostly below about 14%; note: read at 38.3 µM for the half of the compounds with a filed dose; 0% is about no effect
# Vaccinia Venus – qHTS for Stage-Specific Inhibitors of Vaccinia Orthopoxvirus: Venus Reporter Primary qHTS; Potency, µM (titrated, usually from 36.5 µM), for inactives: at the top dose activity change, negative = inhibition, hits mostly inhibitors; Vaccinia virus Venus reporter expression, fluorescence; 330,000 compounds, 0.46% hits; calls by dose curve; tested in A549 cells; note: potency is the fitted concentration of half-maximal effect; % is set by controls: 0 for no effect and ±100 for the full control effect; nearly all actives have a fitted effect of over 30% in size
# Vaccinia mCherry – qHTS for Stage-Specific Inhibitors of Vaccinia Orthopoxvirus: mCherry Reporter Primary qHTS | Vaccinia virus mCherry reporter infection, fluorescence | Potency, µM (titrated, usually from 36.5 µM), for inactives: at the top dose activity change, negative = inhibition, most hits filed as inhibitors | 310,000 compounds, 0.63% hits | AID 720579, 2013; calls by dose curve; tested in A549 cells; note: potency is the fitted concentration of half-maximal effect; % is set by controls: 0 for no effect and ±100 for the full control effect; nearly all actives have a fitted effect of over 35% in size
# LASV entry inh – qHTS for Inhibitors of binding or entry into cells for Lassa Virus; AID 540256, 2011; Lassa virus pseudotype entry inhibition, cell reporter; Potency, µM (titrated, usually from 37.9 µM), for inactives: at the highest dose activity change, negative = inhibition, usual class: inhibitors; 300,000 compounds, 1.2% hits; calls by dose curve; tested in HEK293 cells; note: potency is the fitted concentration of half-maximal effect; % is set by controls: 0 for no effect and ±100 for the full control effect; nearly all actives have a fitted effect of over 50% in size
# MARV entry inh – qHTS for inhibitors of binding or entry into cells for Marburg Virus; Marburg virus pseudotyped entry inhibition, cell reporter; Potency, µM (titrated, usually from 37.8 µM), inactives show top-dose activity change, negative = inhibition, usual class: inhibitors; 300,000 compounds, 1.8% hits; AID 540276, 2011; calls by dose curve; tested in HEK293 cells; note: potency is the fitted concentration of half-maximal effect; % is set by controls: 0 for no effect and ±100 for the full control effect
# Shiga inhibitor – A qHTS for Small Molecule Inhibitors of Shiga Toxin; Vero cells, Shiga toxin protein synthesis inhibition reporter; inhibition, % at 38.7 µM; 290,000 compounds, 9.2% hits; AID 2315, 2010; in the data active = inhibition mostly above about 28%, no sharp cut-off; inactive = mostly below about 43%; note: 0% is about no effect
# The depositor's hits bear a star; i = inactive; u = inconclusive; x = no result given; + = active, no number; [ ] = another dose, or the depositor's remark. Only a selection was taken, and hits are over-represented in it overall.
SMILES,Cycloheximide cs,Vaccinia Venus,Vaccinia mCherry,LASV entry inh,MARV entry inh,Shiga inhibitor
Cc1ccccc1Oc1cc(-n2ncc(Cl)c(Cl)c2=O)ncn1,14*,10µM*,u,u,u,23
O=c1oc2ccccc2cc1-c1csc(Cc2nc(-c3ccc(Br)cc3)cs2)n1,7,x,x,-28%,-20%,4
CN(C)c1ccc(/C=N/NC(=O)CCC(=O)NCc2ccccc2)cc1,-1,-10%,i,-3%,2%,1
CCc1ccc(NC(=O)CSc2nc3ccccc3nc2N2CCCCC2)cc1,22*,-1%,0%,x,x,14
CC(=O)Nc1ccccc1-c1nc(CNC(=O)c2ccc(C)cc2)c(C)o1,x,-4%,-5%,x,x,x
CC(C)(C)c1ccc(C(=O)NCC(=O)OCC(=O)Nc2ccccc2[N+](=O)[O-])cc1,41*,x,x,-1%,8%,45*
OC(CNC1Cc2ccccc2C1)c1ccccc1 (stereo unspecified),9,-4%,-2%,u,12%,4
COc1ccccc1CN(C)CC(=O)Nc1ccccc1-c1ccccc1,15*,-27%,u,11%,u,2
Cc1ccc(NC(=O)C2CC3CCC2C3)c(Br)c1 (stereo unspecified),33*,x,x,x,x,83*
Cc1ccc2c(CC(=O)Nc3ccc(S(=O)(=O)N4CCC(C)CC4)cc3)coc2c1,x,-21%,-6%,-13%[46.1 µM],-23%[46.1 µM],x
O=C(NCc1ccco1)c1ccccc1,0,-5%,-10%,-2%,u,-3
Cc1nc2cc(NC(=O)N3c4ccccc4CC3C)ccc2o1 (stereo unspecified),42*,-10%,-15%,-8%,1%,73*
Fc1cccc(F)c1-c1nc(-c2ccc(Cl)cc2)no1,56*,32%,8%,17%[46.1 µM],u,63*
Cc1ccc(/C=C/C(=O)N2CCCC(C)C2)cc1 (stereo unspecified),64*,-10%,i,u,u,+
O=C(O)c1cccc(N2C(=O)/C(=C/c3ccc([N+](=O)[O-])cc3)C=C2c2ccccc2)c1,23*,x,x,x,x,38*
COc1cc(CNc2ncnc3c2[nH]c2ccc(C)cc23)cc(OC)c1,-1,x,x,x,x,-3
Cc1ccc(-c2cc(C(=O)NC3CCCCC3)no2)cc1,20*,2%,-11%,8%[46.1 µM],u,17
S=C(Nc1ccc(Cl)cc1)c1nc2ccccc2[nH]1,59*,-29%,u,u,u,66*
COc1nc(C)nc2c1sc1nc3c(cc12)COC(C)(C)C3,34*,-13%,i,-17%,u,58
O=C(CCc1nc2ccccc2s1)Nc1ccccc1,11*,-17%,-4%,0%,-1%,22
CCOc1cc(Cn2c(-c3ccc(O)c(OCC)c3)nc3ccccc32)ccc1O,x,-20%,-25%,-1%[46.1 µM],x,x
CCOc1cc(/C=C2\SC(=O)N(c3ccc(O)cc3)C2=O)ccc1O,9.3*,x,x,x,x,50*
O=C(Nc1ccc(Oc2cccnc2)cc1)c1cccc([N+](=O)[O-])c1,16*,-12%,0%,0%,15%,44*
Cc1ncc2c(c1CNC(=O)c1ccccc1F)CCN(C(=O)c1ccc3c(c1)OCCO3)C2,x,-7%,-9%,x,x,x
O=C(c1ccc2c(c1)N(Cc1ccc(Cl)cc1)C(=O)c1ccccc1S2=O)N1CCOCC1 (stereo unspecified),x,-10%,-10%,-9%[46.1 µM],18%[46.1 µM],x
SMILES,Cycloheximide cs,Vaccinia Venus,Vaccinia mCherry,LASV entry inh,MARV entry inh,Shiga inhibitor
Cc1occc1-c1nnc(SCc2nnc(-c3ccc(Cl)cc3)o2)n1C,31*,-15%,i,9%,3%,65*
O=C(CN1C(=O)C2C3C=CC(C3)C2C1=O)NCCC1=CCCCC1 (stereo unspecified),22*,u,x,3%,44%,32
CCOC(=O)N1CCN(c2ncnc3c2[nH]c2ccc(F)cc23)CC1,1,u,u,6%,u,-16
CCCCNC(=S)Nc1ccc(C(F)(F)F)cc1,19*,-29%,u,2%,u,30*
C=CCN(C(=O)C1=NN(C2CCS(=O)(=O)C2)C(=O)CC1)c1nc(-c2ccc([N+](=O)[O-])cc2)cs1 (stereo unspecified),38*,u,u,u,u,42
O=c1cc(-c2ccccc2)n2c(SCc3cccc([N+](=O)[O-])c3)nnc2[nH]1,x,-3%,i,3%[46.1 µM],x,x
Cc1sc(NC(=O)CN2CCOCC2)nc1-c1ccc2c(c1)CCN2S(=O)(=O)c1ccccc1,-4,u,u,u,13µM*,-2
Cc1ccccc1C(=O)Nc1ccc2c(c1)OCO2,30*,-18%,x,u,u,70
CCCC(=O)Nc1sc2c(c1C#N)CCCC2,33*,-9%,x,1%,3%[46.1 µM],74*
COc1ccccc1N1CCN(C(=S)Nc2ccccc2)CC1,1,-23%,-4%,3%,-17%,x
O=C(Cn1ccc([N+](=O)[O-])n1)N1CCc2ccccc21,-2,x,x,x,x,-3
CC(=O)Nc1ccc(S(=O)(=O)N2CCC(NC(=O)C(Cc3cccc(F)c3)NC(C)=O)CC2)cc1 (stereo unspecified),-9,-7%,-22%,-3%[46.1 µM],8%[46.1 µM],-6
COc1ccc(Nc2c(-c3ccc(F)cc3)nc3nc(C)cc(C)n23)cc1,x,3%,1%,x,x,x
COc1ccc(CCNC(=O)C(=O)NCC2OCCN2S(=O)(=O)c2ccc3c(c2)OCCO3)cc1OC (stereo unspecified),-1,-22%,i,-23%,u,-19
Cc1ccccc1N1CCN(S(=O)(=O)c2nnc(NC(=O)c3ccc(C(C)C)cc3)s2)CC1,x,-29%,-24%,-17%[46.1 µM],x,x
N/C(Cc1nc(-c2ccc(Cl)cc2)cs1)=N/O,41*,-26%,-15%,3%,6%,40*
CCN1C(=NCC(C)C)NC(c2cccc(F)c2)C(C(=O)OC)=C1C (stereo unspecified),x,x,x,x,-5%[14.2 µM],x
Cc1noc(C)c1CSCC(=O)Nc1nc(-c2ccc(F)c(F)c2)cs1,x,-12%,i,u,u,x
CC(C)(C)c1ccc(C(=O)Nc2ccc(CC(=O)O)cc2)o1,-12,-6%,i,2.3µM*,u,-19
COc1ccc(C(=O)NC(=C(Cl)Cl)S(=O)(=O)c2ccc(C)cc2)cc1,22*,x,x,x,x,39
COc1ccc(CNC(=O)c2ccc3c(c2)N(C)CCS3)cc1,+,-15%,-9%,x,x,23
Cc1ccc(C(=O)NC(=S)Nc2ccc(-c3ccc(CO)o3)cc2)cc1,29,-19%,-21%,-18%,-19%[46.1 µM],51
COc1ccc(NC(=O)CC2C(=O)N(c3ccc(OC)cc3)C(=O)N2CCC2=CCCCC2)cc1 (stereo unspecified),x,-13%,-12%,0%[46.1 µM],-7%[46.1 µM],x
O=C(CN1CCN(c2ccccn2)CC1)Nc1ccc(F)cc1F,20*,x,x,x,x,50*
Cc1cc(F)ccc1S(=O)(=O)NCC(c1ccco1)S(=O)(=O)c1cccs1 (stereo unspecified),x,-7%,-9%,-6%[46.1 µM],x,x
SMILES,Cycloheximide cs,Vaccinia Venus,Vaccinia mCherry,LASV entry inh,MARV entry inh,Shiga inhibitor
CC(C)[C@H](NC(=O)c1ccccc1Cl)C(=O)Nc1nc(-c2ccccn2)cs1,8,u,u,u,u,41
Cc1[nH]c2ccc(-c3nnc(SCC(=O)c4ccccc4F)o3)cc2c1C,13,-10%,-24%,8.9µM*,u,10
Cc1ccc(N2CN=C(c3ccccc3)NC2=S)cc1,63*,-21%,-28%,10%,19%,98*
C/C(=N\NC(=O)c1cc(-c2cccnc2)nc2ccccc12)c1ccc(O)cc1O,9,u,11µM*,6.3µM*,7.1µM*,13
CCc1ccc(OCCCC(=O)NCc2ccccc2)cc1,-2,-20%,-26%,u,u,13
Cc1cccc(NC(=O)CSc2nnc(-c3cc(C)n(-c4ccccc4)c3C)o2)c1C,25*,6%,-3%,u,-5%,33*
COc1ccc(N2CCN(Cc3nc4c(c(=O)[nH]c(=O)n4C)n3Cc3ccccc3F)CC2)cc1,x,-13%,-14%,7%[46.1 µM],10%[46.1 µM],x
COCc1cc(C)nc(SCC(=O)Nc2nc(C)cs2)c1C#N,24*,-5%,u,u,u,49
